# Results reported in PubChem BioAssay AID2315 (National Center for Advancing Translational Sciences (NCATS), 2010).
# The campaign covered roughly 290,000 compounds. About 27,000 (9.3%) were called active. The full list was thinned out, with actives kept by preference. Unmarked numbers belong to inactive results. Rule as the data show it: active = inhibition mostly above about 28% (no sharp cut-off); inactive = mostly below about 43%. Where a SMILES comes first, the peptide text is derived from it. [ ]: non-standard residue; d: D form. The star is where a group is joined. ξ: configuration not given here. Cbz = O=C(OCc1ccccc1)*; ξL = CC(C)CC(N)C(=O)O; ξP = O=C(O)C1CCCN1
# Assay: A qHTS for Small Molecule Inhibitors of Shiga Toxin; also: 0% is about no effect
# Conditions: Vero cells, Shiga toxin protein synthesis inhibition reporter; at 38.7 µM, hits give high values
row,Compound,inhibition
1,O=c1c(Cl)c(NC2CC2)cnn1-c1ccccc1,107%
2,Cc1cccn2c(=O)c3cc(C(=O)NC4CCCCC4)sc3nc12,-2.1%
3,CCC1(CC)NC(=O)N(Cc2nc3ccccc3s2)C1=O,26.9% (active)
4,O=c1oc2ccccc2cc1-c1csc(Nc2ccc(O)cc2)n1,111% (active)
5,CCn1ccnc1CN(C)C(=O)c1ccc2nc(Cc3ccc(OC)cc3)oc2c1,-2.76%
6,Cc1ccc(-c2csc(NC(=O)c3cnccn3)n2)cc1C,8.33%
7,CC(C)CC(NC(=O)C1CCCN1C(=O)[C@@H](C)NC(=O)OCc1ccccc1)C(=O)NCC(N)=O (stereo not given in full) (Cbz-[dA][ξP][ξL]G-NH2),-3.42%
8,Cc1cc(-c2nnc(CCC(=O)NC(c3ccccc3)c3ccccc3)o2)no1,35.4% (active)
9,Cc1ccc2cccc(OCCCOc3ccccc3CO)c2n1,25.2%
10,COC(=O)c1ccc(C2C3=C(Nc4nnnn42)c2ccccc2OC3)cc1 (stereo not given),-11.2%
11,COc1ccc(OC)c(CCNC(=O)CCn2ccc3cc(S(=O)(=O)N4CCCC4)ccc32)c1,1.48%
12,Cc1cc(C)nc(NC(=O)C(C)N2C(=O)c3ccccc3C2=O)n1 (stereo not given),-5.77%
13,Cc1nn(C)c(Cl)c1CN1CCC(Oc2ccc(C(=O)N3CCCC3)cc2)CC1,-30.4%
14,CCc1cccc(NC(=O)C2CCCN(S(=O)(=O)c3ccc4[nH]c(=O)ccc4c3)C2)c1 (stereo not given),-5.44%
15,C[N+](C)(C)CCNC(=O)c1cc[n+](Cc2ccccc2)c(/C=N/O)c1,-12.2%
16,CCCSc1nsc(N)n1,11%
17,FC(F)Oc1ccc(NC(=S)NCc2ccco2)cc1Cl,9.56%
18,Cc1ccc(CCN2CC(C(=O)NCCc3ccccc3)CC2=O)cc1 (stereo not given),16.6%
19,CCOc1ccccc1NC(=O)Cc1cccs1,-4.91%
20,N#C/C(=C(/O)COC(=O)COc1ccc(Cl)cc1)c1nc2ccccc2[nH]1,-6.24%

row,Compound,inhibition
1,COc1ccc(/C=C2\N=C3CCCN3C2=O)cc1,84.4% (active)
2,COC(=O)c1sccc1NC(=O)c1csc2c1CCCC2,92.6%
3,CCOC(=O)NNC(=O)c1ccc(Cl)cc1,11.6%
4,S=C(Nc1ccc(Cl)cc1Cl)N1CCCC1,88.2% (active)
5,Cc1ccc(CSc2nnc(-c3cnccn3)n2C)cc1,36.7%
6,COc1ccccc1C1C(C(N)=O)=C(C)Nc2nc(CCCO)nn21 (stereo not given),-12.2%
7,O=C(CSc1nc2ccccc2o1)N1CCN(c2ccc(Cl)cc2)CC1,-1.01%
8,O=C(/C=C/c1cccc(C(F)(F)F)c1)N1CCN(c2ccccn2)CC1,-28.6%
9,CC(=O)c1cc(C#N)c(SCC(=O)C(C)(C)C)nc1C,89.1% (active)
10,Cc1ccc(S(=O)(=O)NCC(=O)N2CCN(c3ccccn3)CC2)cc1,-5.02%
11,CC(C)[C@@H](C(=O)O)N(Cc1cccc(CN([C@H](C(=O)O)C(C)C)S(C)(=O)=O)c1)S(C)(=O)=O,-4.11%
12,CC1(C)c2[nH]c3ccccc3c2C[C@H]2C(=O)N(N)CC(=O)N21,11.8%
13,COc1ccc(NS(=O)(=O)c2ccc(F)cc2F)cn1,-5.14%
14,CN(C)S(=O)(=O)c1cccc(C(=O)OCC(=O)N2CCCC2=O)c1,-2.45%
15,CN(C)c1ccc(C(CNC(=O)c2ccc(F)cc2)c2c[nH]c3ccccc23)cc1 (stereo not given),5.91%
16,CCN1CCN(C(=O)C2CCN(S(=O)(=O)c3cc(Cl)ccc3Cl)CC2)CC1,-5.92%
17,CC(C)Oc1ccc(C(CC(=O)N2CCOCC2)C(C)C)cc1 (stereo not given),5.33%
18,O=C(CSc1nc(C2CC2)nc2ccccc12)Nc1cccc(O)c1,-5.2%
19,O=C(NCCc1ccccc1)C(=O)NCC1OCCN1S(=O)(=O)c1cccs1 (stereo not given),15.4%
20,CCCn1cc(S(=O)(=O)c2ccc(C)cc2)c(=O)c2cc(OCC)ccc21,3.51%

row,Compound,inhibition
1,COc1ccc(C(=O)CCC(=O)Nc2cccnc2)c(OC)c1,-20.3%
2,COC(=O)Cc1[nH]n(-c2nc3ccccc3s2)c(=O)c1C(C)=Nc1ccc(OC)cc1,38.9%
3,Cc1ccnc(NC(=O)CCNS(=O)(=O)c2ccc(C)c(C)c2)c1,75.2% (active)
4,Cn1cc([N+](=O)[O-])c(C(=O)Nc2cnn(Cc3ccc(F)cc3)c2)n1,7.88%
5,Clc1ccc(CN2CCCCCC2)cc1Cl,-3.6%
6,CNS(=O)(=O)c1ccc(NC(=O)Nc2ccc3c(c2)OCO3)cc1,72.9% (active)
7,CCn1c(SCCC(C)C)nnc1-c1c[nH]c2ccccc12,-3.59%
8,C=CCN(CC=C)S(=O)(=O)c1ccc(C(=O)Nc2sc3c(c2C(N)=O)CCCCC3)cc1,-0.928%
9,O=[N+]([O-])c1ccc2c(c1)Nc1nc3ccccc3nc1N2,119% (active)
10,CC(=O)C1=C(O)C(=O)N(c2ccc(Br)cc2)C1c1ccc([N+](=O)[O-])cc1 (stereo not given),-5.69%
11,Nc1nonc1-c1noc(-c2ccc(Br)o2)n1,24.2%
12,CCCCNC(=O)C1CCC(=O)N1CCc1ccccc1 (stereo not given),2.74%
13,CCc1ccc(NC(=O)Cn2nnc(C(=O)NCc3ccc4c(c3)OCO4)c2N)cc1,0.685%
14,CCOC(=O)Cc1csc(SCC(=O)NC(C)C23CC4CC(CC(C4)C2)C3)n1 (stereo not given),3.03%
15,CN(Cc1ccccc1)C(=O)C(=O)c1cn(CC(=O)N2CCCC2)c2ccccc12,5.26%
16,COC(=O)c1ccc(COC(=O)c2cnc(Cl)c(Cl)c2)cc1,87.3% (active)
17,O=C(Cc1ccccc1)N/N=C/c1ccc(Cl)cc1Cl,6.24%
18,O=c1c2ccccc2ncn1/N=C/c1ccccc1,89.3% (active)
19,CC(C)(C)OC(=O)CNC(=O)c1[nH]cnc1C(=O)N[C@@H](Cc1ccccc1)C(=O)OCc1ccccc1,7.26%
20,Cc1ccc(NC(=O)Nc2cccnc2)cc1,29% (active)
